SMN2 splice enh = increases expression of the SMN2 splice variant; HEK293 SMN2-luciferase splicing reporter, luminescence, 30-36 h; Potency, µM (highest dose often 46.1 µM), usual class: activators; 210,000 compounds, 2.8% hits; AID 1458; note: nearly all actives have a fitted effect of over 55% in size
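qHTS luciferase splicing reporter: luminescence rises when SMN2 exon 7 is included in transfected HEK293 cells. Compound exposure lasted 30-36 h at 37C, with 4.5 mM final sodium butyrate as control, followed by a ONE-Glo read.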
Luc counter = counter-screen: inhibitors of Kinase-Glo firefly luciferase; Q27757; Kinase-Glo luciferase, ATP luminescence, 8 min; Potency, µM (top dose mostly 38.3 µM), most hits filed as inhibitors; 200,000 compounds, 0.28% hits; AID 1379; note: nearly all actives have a fitted effect of over 60% in size
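Compounds were added to a substrate mix at pH 7.2 (50 mM imidazole, 10 uM ATP, within the enzyme's linear range), followed by Kinase-Glo detection reagent; luminescence was measured after 8 minutes at ambient temperature.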
Rab9 prom act = Rab9 promoter activation; Huh7 Rab9 promoter-luciferase reporter, luminescence, 24 h; Potency, µM (highest dose often 9.22 µM), actives largely listed as activators; 320,000 compounds, 2.8% hits; AID 485297; note: nearly all actives have a fitted effect of over 60% in size
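Luminescence from Amplite-detected luciferase (10 minutes, ambient) reports Rab9 promoter activation. Before that, stable Rab9-luciferase Huh7 cells (1500/well, reduced-serum OP-MEM I plus 10% FBS) were exposed to compound for 24 hours at 37C.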
FLuc counter = firefly luciferase modulation, counter-screen for miR-21 project | P08659 | purified FLuc, Km substrates, luminescence inhibition | Potency, µM (highest dose often 57.5 µM), usual class: inhibitors | 360,000 compounds, 6.9% hits | AID 588342; note: nearly all actives have a fitted effect of over 55% in size
Target sequence (P08659 whole entry, looked up): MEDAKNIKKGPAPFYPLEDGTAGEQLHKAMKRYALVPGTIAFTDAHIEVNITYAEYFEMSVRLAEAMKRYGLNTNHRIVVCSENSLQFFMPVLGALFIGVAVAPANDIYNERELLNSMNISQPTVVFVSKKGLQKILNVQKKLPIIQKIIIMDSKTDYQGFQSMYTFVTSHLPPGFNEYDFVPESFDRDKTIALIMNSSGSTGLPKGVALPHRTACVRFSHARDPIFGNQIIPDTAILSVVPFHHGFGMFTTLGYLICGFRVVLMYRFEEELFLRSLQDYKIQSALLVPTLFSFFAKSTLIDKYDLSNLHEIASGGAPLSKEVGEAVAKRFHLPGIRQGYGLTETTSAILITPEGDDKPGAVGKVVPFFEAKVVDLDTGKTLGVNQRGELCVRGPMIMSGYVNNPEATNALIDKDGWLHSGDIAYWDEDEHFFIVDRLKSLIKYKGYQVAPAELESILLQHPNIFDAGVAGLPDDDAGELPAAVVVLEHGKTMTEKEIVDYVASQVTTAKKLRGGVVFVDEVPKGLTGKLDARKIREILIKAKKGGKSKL
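Purified P. pyralis luciferase, 10 nM final, with Km-level 10 uM D-luciferin and 10 uM ATP in 50 mM Tris acetate pH 7.5, 10 mM Mg acetate, 0.01% Tween-20, 0.05% BSA; 6-point qHTS titration about 60 µM downward; luminescence read.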
NPC1 promoter act = activators of NPC1 promoter. Huh7 NPC1 promoter luciferase reporter, 24 h. Potency, µM (highest dose often 9.22 µM), most hits filed as activators. 320,000 compounds, 2.4% hits. AID 485313; note: nearly all actives have a fitted effect of over 60% in size
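In 1536-well qHTS, Huh7 cells harboring an NPC1 promoter–luciferase construct received compound for 24 h; activation was quantified by luminescence following luciferase reagent addition.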
Each line names hits and unclear results; the compound was inactive in the other large screens; ! = not active in a repeat. Sampled rows, rich in hits. Any-hit rate of the full collection: about 7.3%. Calls come from the whole dose curve; as a rule, active = well fitted curve in the direction sought with a large enough effect; inconclusive = small, poorly fitted or top-dose-only effect, or another doubt; inactive = no such curve, though single readings can be large; an effect the other way counts as inactive or inconclusive.

CCOc1ccc(NS(=O)(=O)c2ccc3[nH]cc(C(=O)N4CCCCCC4)c(=O)c3c2)cc1	FLuc counter inconclusive (no result: Luc counter, Rab9 prom act, NPC1 promoter act)
Cc1ccccc1C1CCCN(C(=O)c2cc(COc3c(F)cccc3F)on2)C1 (stereo unspecified)	none (no result: SMN2 splice enh)
CCOC(=O)Cn1nnc(-c2cccc(OC)c2)n1	FLuc counter 11µM
S=C(NCCc1ccccc1)NCc1cccc(Cl)c1	none (no result: SMN2 splice enh, Luc counter)
O=C(NCc1ccccc1)C1Cc2ccccc2CN1C(=O)c1ccco1 (stereo unspecified)	none
Cc1cc(C(=O)N/N=C/c2ccccc2)c(C)o1	Rab9 prom act 3.16µM, FLuc counter 10.7µM, NPC1 promoter act inconclusive (no result: SMN2 splice enh, Luc counter)
Cc1cccc(N2CCN(C(=O)CCNS(=O)(=O)c3ccc4c(c3)CCN4C(=O)C3CC3)CC2C)c1 (stereo unspecified)	none (no result: SMN2 splice enh, Luc counter, Rab9 prom act, NPC1 promoter act)
Cc1ccc(OCc2cc(=O)n3cc(C)sc3n2)c(NC(=O)c2ccco2)c1	none (no result: SMN2 splice enh, Luc counter, Rab9 prom act, NPC1 promoter act)
CC(=O)N(\C=C/C=C/C=C1\Sc2ccccc2C1=O)c1ccccc1	FLuc counter 7.6µM
CC1=CC(C)(C)Nc2ccc(OC(=O)c3cccnc3)cc21	none
Cc1ccc(CSc2nc3ccncc3[nH]2)cc1	SMN2 splice enh 7.1µM, Luc counter 11µM, Rab9 prom act inconclusive, FLuc counter 2.7µM, NPC1 promoter act inconclusive
CCS(=O)(=O)c1ncc(Cl)c(C(=O)N(Cc2ccccc2)c2ccc(OC)cc2)n1	none (no result: Luc counter, Rab9 prom act, FLuc counter, NPC1 promoter act)
Cc1cc(=O)oc2cc(NC(=O)c3ccccc3OC(F)F)ccc12	Rab9 prom act 3.2µM, FLuc counter inconclusive, NPC1 promoter act 4µM (no result: SMN2 splice enh, Luc counter)
CCc1ccc(OCC(=O)Nc2ccncc2)c(Br)c1	FLuc counter 3.4µM (no result: SMN2 splice enh, Luc counter)
O=C(Nc1ccc2c(c1)CCC2)c1ccccc1Br	Rab9 prom act 1.58µM, FLuc counter 4.78µM, NPC1 promoter act 1.58µM (no result: SMN2 splice enh)
COc1ccc2sc3ccccc3c(=O)c2c1	Rab9 prom act inconclusive, FLuc counter 6.7µM, NPC1 promoter act inconclusive
Cc1cc(C)cc(NC(=S)Nc2cccc3ccccc23)c1	Rab9 prom act 2.5µM, FLuc counter 21µM, NPC1 promoter act 2.5µM (no result: SMN2 splice enh, Luc counter)
Nc1nc(-c2ccccc2)nc2sc3c(c12)CCCC3	SMN2 splice enh 3.2µM, Rab9 prom act 1.8µM, FLuc counter 0.27µM, NPC1 promoter act 2.2µM
O=C(CNC(=O)c1cccs1)c1ccc(Br)cc1	Rab9 prom act 0.447µM, FLuc counter 9.53µM, NPC1 promoter act 0.794µM (no result: SMN2 splice enh, Luc counter)
O=c1[nH]c(SCc2c(F)cccc2Cl)nc2c1CCC2	none (no result: SMN2 splice enh, Luc counter, Rab9 prom act, NPC1 promoter act)
O=C(N/N=C/c1cccnc1)c1cc(-c2cccs2)nc2ccccc12	FLuc counter 24µM
COc1ccc(-c2cc3ncc(-c4ccccc4)c(N)n3n2)cc1	SMN2 splice enh 11µM, Luc counter 11µM, Rab9 prom act 1.8µM, FLuc counter 0.95µM, NPC1 promoter act 1.4µM
CC(C)C(=O)Nc1cccc(NC(=S)NC(=O)c2cccs2)c1	Rab9 prom act 2.8µM, NPC1 promoter act 2.8µM (no result: SMN2 splice enh, Luc counter)
O=c1nc(/C=C/c2ccc(O)c(O)c2)oc2ccccc12	Rab9 prom act inconclusive, FLuc counter 8.5µM, NPC1 promoter act inconclusive (no result: SMN2 splice enh, Luc counter)
CCCc1cc(C(=O)NC2CCCCC2)no1	SMN2 splice enh 14µM, Rab9 prom act inconclusive, FLuc counter inconclusive, NPC1 promoter act 4µM
CCCn1c2ccccc2c2cnn(CC(=O)NCCc3ccc(OCC)cc3)c(=O)c21	none (no result: SMN2 splice enh, Luc counter, Rab9 prom act, NPC1 promoter act)
CC(c1ccon1)N(C)C(=O)CCc1nnc(Cc2ccc(-c3ccccc3)cc2)o1 (stereo unspecified)	FLuc counter inconclusive (no result: SMN2 splice enh)
O=C1CCC(=O)N1c1ccc(-c2nc3sc4c(c3c(=O)o2)CCC4)cc1	FLuc counter 21µM (no result: SMN2 splice enh, Luc counter)
Cc1cc(C)c2c(CC(=O)Nc3ccc(S(=O)(=O)Nc4nc(C)cc(C)n4)cc3)coc2c1	FLuc counter inconclusive (no result: Luc counter, Rab9 prom act, NPC1 promoter act)
COc1cccc(C(=O)NCCC2=CCCCC2)c1	SMN2 splice enh inconclusive, Rab9 prom act 0.63µM, FLuc counter 3µM, NPC1 promoter act 0.56µM
COc1ccc(CC(=O)Nc2ccc(F)c(Cl)c2)cc1S(=O)(=O)N1CCOCC1	none (no result: SMN2 splice enh, Luc counter)
Cc1ccc(NC(=O)CSc2nc3ccc(NC(=O)CCc4ccccc4)cc3s2)cc1	none (no result: SMN2 splice enh, Luc counter, Rab9 prom act, NPC1 promoter act)
Cc1c(C(=O)Nc2ccccc2F)sc2nc3n(c(=O)c12)CCC3	Rab9 prom act 2.5µM, FLuc counter 19µM!, NPC1 promoter act 2.8µM (no result: SMN2 splice enh, Luc counter)
O=C(Nc1ccc(Oc2ccccc2)cc1)C1CCN(S(=O)(=O)c2ccccc2)CC1	none (no result: Luc counter, Rab9 prom act, NPC1 promoter act)
